Out of some 5,500 compounds screened, about 2,000 (36%) were called active. About 18% were inconclusive and are not listed. Cut-off read from the data, not from the text of the source: active = normalized growth mostly below about 0.91 (no sharp cut-off); inconclusive = no clear call, values can overlap the other calls; inactive = mostly above about 0.92. The list shows a part of the results.
Experiment: chemical genetic growth profiling, strain panel (AID 1159580);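 note: tested at 20 µM; growth read once vehicle control cultures reached saturation at 30 °C; 1 = growth at the plate median or of vehicle wells; lower values mean less growth of the strain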
Settings: growth OD

Measured: normalized growth

CCCCc1nc(Cl)c(CO)n1Cc1ccc(-c2ccccc2-c2nn[nH]n2)cc1
inactive: S. cerevisiae deletion strains, locus YJR075W, strain HOC1, hits give low values 0.999 | S. cerevisiae deletion strains, locus YKL009W, strain mrt4, hits give low values 0.985 | S. cerevisiae deletion strains, locus YKL068W, hits give low values 0.997 | S. cerevisiae deletion strains, locus YKL085W, strain MDH1 (second series), hits give low values 0.992 | S. cerevisiae deletion strains, locus YKL085W, strain MDH1, hits give low values 0.992 | S. cerevisiae deletion strains, locus YKL160W, strain elf1, hits give low values 0.991 | S. cerevisiae deletion strains, locus YKL190W, strain CNB1, hits give low values 1.01 | S. cerevisiae deletion strains, locus YKR001C, strain vps1, hits give low values 0.99 | S. cerevisiae deletion strains, locus YKR026C, strain gcn3, hits give low values 0.988 | S. cerevisiae deletion strains, locus YKR091W, strain srl3, hits give low values 0.991 | S. cerevisiae deletion strains, locus YLL001W, strain dnm1, hits give low values 0.98 | S. cerevisiae deletion strains, locus YLL026W, hits give low values 0.992 | S. cerevisiae deletion strains, locus YLL041C, strain sdh2, hits give low values 0.992 | S. cerevisiae deletion strains, locus YLR027C, strain aat2, hits give low values 0.993 | S. cerevisiae deletion strains, locus YLR039C, strain RIC1, hits give low values 1.02 | S. cerevisiae deletion strains, locus YLR058C, strain SHM2, hits give low values 0.997 | S. cerevisiae deletion strains, locus YLR102C, strain apc9, hits give low values 0.994 | S. cerevisiae deletion strains, locus YLR113W, strain HOG1, hits give low values 1.01 | S. cerevisiae deletion strains, locus YLR221C, strain rsa3, hits give low values 0.987 | S. cerevisiae deletion strains, locus YLR258W, strain gsy2, hits give low values 0.998 | S. cerevisiae deletion strains, locus YLR262C, strain YPT6 (second series), hits give low values 0.995 | S. cerevisiae deletion strains, locus YLR262C, strain YPT6, hits give low values 1.04 | S. cerevisiae deletion strains, locus YLR268W, strain sec22, hits give low values 0.999 | S. cerevisiae deletion strains, locus YLR320W, strain mms22, hits give low values 0.985 | S. cerevisiae deletion strains, locus YLR330W, strain CHS5, hits give low values 1.01 | S. cerevisiae deletion strains, locus YLR342W, strain FKS1 (second series), hits give low values 0.997 | S. cerevisiae deletion strains, locus YLR342W, strain FKS1, hits give low values 1.01 | S. cerevisiae deletion strains, locus YLR357W, strain rsc2, hits give low values 0.993 | S. cerevisiae deletion strains, locus YLR370C, strain arc18, hits give low values 0.987 | S. cerevisiae deletion strains, locus YLR371W, strain rom2, hits give low values 0.997 | S. cerevisiae deletion strains, locus YLR384C, strain iki3, hits give low values 0.974 | S. cerevisiae deletion strains, locus YLR418C, strain cdc73, hits give low values 1 | S. cerevisiae deletion strains, locus YML016C, strain PPZ1, hits give low values 1 | S. cerevisiae deletion strains, locus YML032C, strain rad52, hits give low values 1 | S. cerevisiae deletion strains, locus YML120C, strain ndi1, hits give low values 0.981 | S. cerevisiae deletion strains, locus YML124C, strain tub3, hits give low values 0.997 | S. cerevisiae deletion strains, locus YMR058W, strain fet3, hits give low values 1 | S. cerevisiae deletion strains, locus YMR078C, strain ctf18, hits give low values 0.999 | S. cerevisiae deletion strains, locus YMR125W, strain sto1, hits give low values 0.982 | S. cerevisiae deletion strains, locus YMR129W, hits give low values 0.994 | S. cerevisiae deletion strains, locus YMR205C, strain PFK2, hits give low values 0.998 | S. cerevisiae deletion strains, locus YMR223W, strain ubp8, hits give low values 1 | S. cerevisiae deletion strains, locus YMR231W, strain pep5, hits give low values 0.982 | S. cerevisiae deletion strains, locus YMR263W, strain SAP30, hits give low values 1.02 | S. cerevisiae deletion strains, locus YMR307W, strain GAS1, hits give low values 0.911 | S. cerevisiae deletion strains, locus YNL067W, strain RPL9B, hits give low values 1.02 | S. cerevisiae deletion strains, locus YNL071W, strain lat1, hits give low values 1 | S. cerevisiae deletion strains, locus YNL128W, strain TEP1, hits give low values 1.01 | S. cerevisiae deletion strains, locus YNL153C, strain GIM3, hits give low values 1.01 | S. cerevisiae deletion strains, locus YNL183C, strain NPR1, hits give low values 1.01 | S. cerevisiae deletion strains, locus YNL209W, strain ssb2, hits give low values 0.979 | S. cerevisiae deletion strains, locus YNL233W, strain BNI4, hits give low values 1.02 | S. cerevisiae deletion strains, locus YNL248C, strain rpa49, hits give low values 0.996 | S. cerevisiae deletion strains, locus YNL250W, strain rad50, hits give low values 0.993 | S. cerevisiae deletion strains, locus YNL271C, strain bni1, hits give low values 0.995 | S. cerevisiae deletion strains, locus YNL298W, strain CLA4, hits give low values 0.989 | S. cerevisiae deletion strains, locus YNL307C, strain MCK1, hits give low values 1.02 | S. cerevisiae deletion strains, locus YNL322C, strain KRE1 (second series), hits give low values 0.971 | S. cerevisiae deletion strains, locus YNL322C, strain KRE1, hits give low values 1.01 | S. cerevisiae deletion strains, locus YNR049C, strain mso1, hits give low values 0.985 | S. cerevisiae deletion strains, locus YNR052C, strain pop2, hits give low values 0.99 | S. cerevisiae deletion strains, locus YOL006C, strain TOP1, hits give low values 1.04 | S. cerevisiae deletion strains, locus YOL012C, strain htz1 0.901 | S. cerevisiae deletion strains, locus YOL147C, strain pex11, hits give low values 1 | S. cerevisiae deletion strains, locus YOR001W, strain rrp6, hits give low values 0.978 | S. cerevisiae deletion strains, locus YOR061W, strain CKA2, hits give low values 1.01 | S. cerevisiae deletion strains, locus YOR069W, strain VPS5, hits give low values 1 | S. cerevisiae deletion strains, locus YOR070C, strain gyp1, hits give low values 0.986 | S. cerevisiae deletion strains, locus YOR080W, strain dia2, hits give low values 0.978 | S. cerevisiae deletion strains, locus YOR083W, strain WHI5, hits give low values 0.981 | S. cerevisiae deletion strains, locus YOR106W, strain vam3, hits give low values 1 | S. cerevisiae deletion strains, locus YOR136W, strain idh2, hits give low values 1 | S. cerevisiae deletion strains, locus YOR144C, strain elg1, hits give low values 1 | S. cerevisiae deletion strains, locus YOR184W, strain ser1, hits give low values 1 | S. cerevisiae deletion strains, locus YOR231W, strain MKK1, hits give low values 0.965 | S. cerevisiae deletion strains, locus YOR265W, strain rbl2, hits give low values 0.999 | S. cerevisiae deletion strains, locus YOR270C, strain vph1, hits give low values 0.97 | S. cerevisiae deletion strains, locus YOR290C, strain snf2, hits give low values 1 | S. cerevisiae deletion strains, locus YOR316C, strain cot1, hits give low values 0.999 | S. cerevisiae deletion strains, locus YPL051W, strain arl3, hits give low values 0.99 | S. cerevisiae deletion strains, locus YPL055C, strain LGE1, hits give low values 1.01 | S. cerevisiae deletion strains, locus YPL078C, strain atp4, hits give low values 0.985 | S. cerevisiae deletion strains, locus YPL106C, strain sse1, hits give low values 0.964 | S. cerevisiae deletion strains, locus YPL240C, strain hsp82, hits give low values 1.02 | S. cerevisiae deletion strains, locus YPL241C, strain CIN2, hits give low values 1.01 | S. cerevisiae deletion strains, locus YPL256C, strain CLN2, hits give low values 0.967 | S. cerevisiae deletion strains, locus YPR119W, strain clb2, hits give low values 0.995 | S. cerevisiae deletion strains, locus YPR141C, strain kar3, hits give low values 1 | S. cerevisiae deletion strains, locus YPR163C, strain tif3, hits give low values 1.01 | S. cerevisiae deletion strains, locus YPR167C, strain met16, hits give low values 0.998 | S. cerevisiae deletion strains, strain wtn01, hits give low values 0.989 | S. cerevisiae strains, strain wild type, hits give low values 1.01

— PubChem BioAssay AID1159580 (chemical genetic matrix, 2015)
